# Measurements taken from PubChem BioAssay (EPA / NIEHS).
# Where “and” joins values, the source holds several entries; their conditions need not be identical. Equal values may be shown once. Some compounds were tested as several samples or in several runs, with calls that do not always agree. Calls of active or inactive are those of the source. The calls were made as follows: active = hit-call score of the fitted dose curve at least 0.9, where 1 is the maximum; inactive = score below 0.9.
# Assays:
# [1] = APR_HepG2_CellCycleArrest_24hr: Apredica 24-hour HepG2 Assay for Cell Cycle Arrest (AID 2282905); details: imaging, actives raise or lower the signal;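 also: cell cycle arrest scored as ratio of 2N to 4N nuclear DNA content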
# Summary of the method: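 HepG2 cells were exposed to compounds at 0.39–200 uM (ten concentrations, duplicate) in 0.5% v/v DMSO for 24 hr. After formaldehyde fixation and Triton permeabilization, Hoechst 33342-stained nuclei were imaged at 20x; DNA content was quantified, with bidirectional fitting against DMSO.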
# [2] = APR_HepG2_CellLoss_24hr: Apredica 24-hour HepG2 Assay for Cell Loss (AID 2282908); details: high-content imaging;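 as to AC50: fit in both directions so a hit may be cell loss or gain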
# Summary of the method: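 Compounds were tested at 0.39–200 uM in duplicate with 0.5% v/v DMSO final. Cells were then fixed in 3.7% formaldehyde, Hoechst 33342 nuclei were imaged at 20x by HCS, and cell number was fitted bidirectionally against DMSO.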
# [3] = APR_HepG2_MicrotubuleCSK_24hr: Apredica 24-hour HepG2 Assay for Microtubule CSK Stabilty (AID 2282909); details: HepG2 microtubule cytoskeleton imaging, actives raise or lower the signal
# Summary of the method: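 HepG2 cells exposed 24 h to compounds at 0.39–200 uM (duplicate, 0.5% v/v DMSO final), then fixed, permeabilized and immunostained for alpha-tubulin with Hoechst 33342. Cytoskeleton imaged at 20x; bidirectional fit versus DMSO baseline.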
# [4] = APR_HepG2_MitoMembPot_24hr: Apredica 24-hour HepG2 Assay for Mitochondrial Membrane Potential (AID 2282911); details: imaging, actives raise or lower the signal
# Summary of the method: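 HepG2 human liver cells were exposed 24 hr to compounds at 0.39–200 uM (final DMSO 0.5% v/v) in duplicate. MitoTracker Red CMXRos (250 nM, 30 min) was loaded before formaldehyde fixation; fluorescence was imaged by ArrayScan HCS and fitted bidirectionally versus DMSO.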
# [5] = APR_HepG2_MitoMass_24hr: Apredica 24-hour HepG2 Assay for Mitochondrial Mass (AID 2282912); details: high-content imaging, actives raise or lower the signal
# Summary of the method: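 Human HepG2 liver cells were exposed for 24 hr to compounds at 0.39–200 uM (duplicates, 0.5% v/v DMSO final). They were stained live with 250 nM MitoTracker Red CMXRos for 30 min, fixed in 3.7% formaldehyde, and imaged by HCS fluorescence; signals were fitted bidirectionally against DMSO.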
# [6] = APR_HepG2_CellCycleArrest_72hr: Apredica 72-hour HepG2 Assay for Cell Cycle Arrest (AID 2282914); details: high-content imaging, actives raise or lower the signal
# Summary of the method: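 HepG2 cells were exposed to compounds at 0.39–200 uM (0.5% v/v DMSO final, duplicates) for 72 hr, fixed in 3.7% formaldehyde, permeabilized and stained with Hoechst 33342. Nuclear DNA content was quantified by high-content imaging; gain or loss of signal was fitted bidirectionally against DMSO.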
# [7] = APR_HepG2_CellLoss_72hr: Apredica 72-hour HepG2 Assay for Cell Loss (AID 2282915); details: high-content imaging
# Summary of the method: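 HepG2 cells were exposed for 72 hr to compounds at 0.39–200 uM (ten concentrations, duplicate) in 0.5% v/v final DMSO. Nuclei were stained with Hoechst 33342 after 3.7% formaldehyde fixation, imaged at 20x, and counted; fits bidirectional versus DMSO.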
# [8] = APR_HepG2_P-H2AX_72hr: Apredica 72-hour HepG2 Assay for H2AX Phosphorylation (AID 2282916); details: imaging, actives raise or lower the signal;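 also: phospho-histone H2A.x immunostain intensity per cell marking DNA damage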
# Summary of the method: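 HepG2 human liver cells were exposed for 72 hr to compounds at 0.39–200 uM (10 concentrations, duplicate per plate) in 0.5% v/v DMSO. Fixed, permeabilized cells were immunolabeled for phospho-histone H2A.x with Hoechst 33342 and imaged by HCS fluorescence; bidirectional fit versus DMSO.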
# [9] = APR_HepG2_MitoticArrest_72hr: Apredica 72-hour HepG2 Assay for Mitotic Arrest (AID 2282918); details: high-content imaging, actives raise or lower the signal
# Summary of the method: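 HepG2 cells were exposed for 72 hr to compound at 0.39–200 uM (10 concentrations, duplicate) in 0.5% v/v DMSO, fixed in 3.7% formaldehyde, immunostained for phospho-histone H3 with Hoechst 33342 and imaged by high-content fluorescence; bidirectional fits versus DMSO.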
# [10] = APR_HepG2_MicrotubuleCSK_72hr: Apredica 72-hour HepG2 Assay for Microtubule CSK Stabilty (AID 2282919); details: HepG2 microtubule cytoskeleton, high-content imaging, actives raise or lower the signal
# Summary of the method: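 HepG2 human liver cells were dosed for 72 h at ten concentrations from 0.39 to 200 uM in duplicate (0.5% v/v DMSO final). Fixed, permeabilized cells were immunostained for alpha-tubulin (Cy5) with a Hoechst counterstain and imaged at 20x.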
# [11] = APR_HepG2_P-H2AX_24hr: Apredica 24-hour HepG2 Assay for H2AX Phosphorylation (AID 2282920); details: high-content imaging, actives raise or lower the signal
# Summary of the method: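 HepG2 human liver cells were exposed for 24 hr to compounds at 0.39–200 uM in duplicate, with 0.5% v/v DMSO final. Fixed cells were immunostained for phospho-histone H2A.x plus Hoechst 33342, imaged by HCS fluorescence, and fitted bidirectionally against DMSO.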
# [12] = APR_HepG2_StressKinase_72hr: Apredica 72-hour HepG2 Assay for Stress Kinase (AID 2282921); details: HepG2 stress kinase (phospho-c-Jun) imaging, actives raise or lower the signal
# Summary of the method: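 Cells were exposed for 72 h to ten concentrations (0.39–200 uM, duplicate) at 0.5% v/v DMSO final, then fixed with 3.7% formaldehyde, permeabilized and immunostained for phospho-c-Jun (Cy3 secondary) with Hoechst nuclear counterstain.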
# [13] = APR_HepG2_StressKinase_24hr: Apredica 24-hour HepG2 Assay for Stress Kinase (AID 2282922); details: HepG2 stress kinase (phospho-c-Jun) imaging, actives raise or lower the signal
# Summary of the method: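 HepG2 cells exposed 24 hr to compound at 0.39–200 uM (10 concentrations, duplicate), 0.5% v/v DMSO final. Fixed in 3.7% formaldehyde, permeabilized with Triton X-100, immunolabeled for phospho-c-Jun with Hoechst 33342; HCS fluorescence imaging, bidirectional fit versus DMSO.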
# [14] = APR_HepG2_MitoMass_72hr: Apredica 72-hour HepG2 Assay for Mitochondrial Mass (AID 2282924); details: high-content imaging, actives raise or lower the signal;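 also: MitoTracker Red CMXRos stain intensity per cell imaged as mitochondrial mass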
# Summary of the method: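 HepG2 cells were exposed for 72 hr to compounds at 0.39–200 uM (ten concentrations, duplicate, 0.5% v/v DMSO final). Live cells were stained with 250 nM MitoTracker Red CMXRos for 30 min, then fixed in 3.7% formaldehyde and imaged by HCS fluorescence.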
# [15] = ATG_CRE_CIS: Attagene CIS-FACTORIAL HepG2 Assay for human cAMP Responsive Element (CRE) binding protein 3 (AID 2282926); details: HepG2 CRE cis-reporter, Attagene multiplexed mRNA; actives raise or lower the signal
# Summary of the method: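 HepG2 cells transiently transfected with a multiplexed reporter library (CRE-driven unit among them) were dosed for 24 h. Reporter mRNA was quantified by RT-PCR, fluorescent labelling, HpaI digestion and capillary electrophoresis, with bidirectional fitting against DMSO baseline.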
# [16] = biological target: CCAAT/enhancer-binding protein beta (Homo sapiens) (UniProt P17676); test: ATG_C_EBP_CIS: Attagene CIS-FACTORIAL HepG2 Assay for human CCAAT/Enhancer Binding Protein (C/EBP) beta (AID 2282927); details: HepG2 Attagene cis-factorial transcription factor reporter; actives raise or lower the signal
# CCAAT/enhancer-binding protein beta (Homo sapiens), sequence (P17676 whole entry, looked up): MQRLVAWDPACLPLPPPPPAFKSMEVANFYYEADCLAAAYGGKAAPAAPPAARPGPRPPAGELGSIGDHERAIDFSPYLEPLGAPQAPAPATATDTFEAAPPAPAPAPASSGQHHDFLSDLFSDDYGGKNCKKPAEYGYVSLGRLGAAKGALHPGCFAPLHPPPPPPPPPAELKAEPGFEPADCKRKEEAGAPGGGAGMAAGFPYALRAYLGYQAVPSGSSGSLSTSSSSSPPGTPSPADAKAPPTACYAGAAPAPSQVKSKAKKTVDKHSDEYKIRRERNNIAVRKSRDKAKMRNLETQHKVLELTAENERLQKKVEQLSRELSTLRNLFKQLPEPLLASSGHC
# Summary of the method: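 Following a 24 h incubation with test chemical, transfected HepG2 cells yielded RNA whose reporter transcripts were quantified by RT-PCR and fluorescent capillary electrophoresis, with DMSO serving as baseline for bidirectional fitting.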
# [17] = ATG_DR4_LXR_CIS: Attagene CIS-FACTORIAL HepG2 Assay for human Liver X Receptor (LXR), DR4 submotif (AID 2282929); details: HepG2 Attagene DR4 cis-reporter, mRNA transcription; actives raise or lower the signal
# Summary of the method: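 HepG2, transient MRTU transfection, cis-element (DR4) promoter; 24 h compound exposure; total RNA → oligo(dT) RT → PCR → 6-FAM primer extension → HpaI cut → CE. Gain/loss vs DMSO, bidirectional fit.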
# [18] = biological target: Aryl hydrocarbon receptor (Homo sapiens) (UniProt P35869); test: ATG_Ahr_CIS: Attagene CIS-FACTORIAL HepG2 Assay for human Aryl Hydrocarbon Receptor (Ahr) (AID 2282930); details: HepG2 AhR cis-factorial reporter transcription; actives raise or lower the signal
# Aryl hydrocarbon receptor (Homo sapiens), sequence (P35869 whole entry, looked up): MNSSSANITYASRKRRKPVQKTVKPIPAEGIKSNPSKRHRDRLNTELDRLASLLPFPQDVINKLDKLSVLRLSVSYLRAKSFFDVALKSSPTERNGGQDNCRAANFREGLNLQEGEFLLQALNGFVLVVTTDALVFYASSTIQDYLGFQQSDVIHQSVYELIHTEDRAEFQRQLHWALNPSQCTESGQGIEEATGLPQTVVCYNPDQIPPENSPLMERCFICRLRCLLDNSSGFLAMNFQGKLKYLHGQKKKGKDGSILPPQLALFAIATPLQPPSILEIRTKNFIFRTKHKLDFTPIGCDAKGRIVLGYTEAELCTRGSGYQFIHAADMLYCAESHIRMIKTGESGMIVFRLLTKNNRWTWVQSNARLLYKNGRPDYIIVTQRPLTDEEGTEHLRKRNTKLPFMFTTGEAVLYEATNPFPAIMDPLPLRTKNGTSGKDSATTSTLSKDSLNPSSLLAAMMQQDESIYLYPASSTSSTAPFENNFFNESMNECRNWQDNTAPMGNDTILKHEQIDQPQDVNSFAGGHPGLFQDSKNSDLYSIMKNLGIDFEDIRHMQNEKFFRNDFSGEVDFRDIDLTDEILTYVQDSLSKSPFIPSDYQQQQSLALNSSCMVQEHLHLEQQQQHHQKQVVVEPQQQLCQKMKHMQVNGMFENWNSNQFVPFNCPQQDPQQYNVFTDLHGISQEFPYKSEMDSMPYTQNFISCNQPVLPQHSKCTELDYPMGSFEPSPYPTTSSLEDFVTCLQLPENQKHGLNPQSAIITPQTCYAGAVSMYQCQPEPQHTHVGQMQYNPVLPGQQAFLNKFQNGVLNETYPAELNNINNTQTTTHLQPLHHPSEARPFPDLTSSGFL
# Summary of the method: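 Values derive from bidirectional fitting against DMSO negative control. Underlying signal: cis-element reporter mRNA in transiently transfected HepG2, harvested 24 h post-dose and measured by RT-PCR plus capillary electrophoresis.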
# [19] = ATG_CMV_CIS: Attagene CIS-FACTORIAL HepG2 Assay for human CMV (Internal Marker) (AID 2282928); details: HepG2 CMV promoter reporter, transcription factor profiling; actives raise or lower the signal;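 also: endpoint acts as a background internal control marker rather than a target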
# Summary of the method: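 HepG2 cells transiently transfected with multiple cis-regulated reporter units; 24 h compound exposure. Reporter mRNA quantified by RT-PCR, 6-FAM primer-extension labeling, HpaI digestion and capillary electrophoresis; bidirectional fitting against DMSO baseline.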
compound,measurement,setting,value
C[C@]12CCC(=O)C[C@@H]1CC[C@@H]1[C@@H]2CC[C@]2(C)[C@@H](O)CC[C@@H]12,outcome,[1],inactive
same,outcome,[2],inactive
same,outcome,[3],inactive
same,outcome,[4],inactive
same,outcome,[5],inactive
same,outcome,[6],inactive
same,AC50,[7],64.5 µM (active)
same,AC50,[8],91.2 µM (active)
same,outcome,[9],inactive
same,outcome,[10],inactive
same,outcome,[11],inactive
same,outcome,[12],inactive
same,outcome,[13],inactive
same,outcome,[14],inactive
same,outcome,[15],inactive
same,outcome,[16],inactive
same,AC50,[17],116 µM (active)
same,outcome,[17],inactive
same,AC50,[18],23.1 µM (active)
same,outcome,[18],inactive
Oc1cccc2cccnc12,AC50,[1],15.4 µM (active)
same,AC50,[2],2.29 µM (active)
same,outcome,[3],inactive
same,outcome,[4],inactive
same,outcome,[5],inactive
same,AC50,[6],1.59 µM (active)
same,AC50,[7],2.66 µM (active)
same,AC50,[8],16.9 µM (active)
same,AC50,[9],5.23 µM (active)
same,outcome,[10],inactive
same,outcome,[11],inactive
same,AC50,[12],18.8 µM (active)
same,outcome,[13],inactive
same,AC50,[14],3.1 µM (active)
same,outcome,[16],inactive
same,outcome,[17],inactive
same,AC50,[18],165 µM (active)
same,outcome,[18],inactive
ClCC(Cl)CCl,outcome,[1],inactive
same,outcome,[2],inactive
same,outcome,[3],inactive
same,outcome,[4],inactive
same,outcome,[5],inactive
same,outcome,[6],inactive
same,outcome,[7],inactive
same,outcome,[8],inactive
same,outcome,[9],inactive
same,outcome,[10],inactive
same,outcome,[11],inactive
same,outcome,[12],inactive
same,outcome,[13],inactive
same,outcome,[14],inactive
same,outcome,[15],inactive
same,outcome,[16],inactive
same,outcome,[19],inactive
same,outcome,[17],inactive
CC(C)(C)CC(C)(C)c1ccc(O)cc1,AC50,[1],161 µM (active)
same,AC50,[2],46 µM (active)
same,outcome,[3],inactive
same,AC50,[4],25.3 µM (active)
same,outcome,[5],inactive
same,AC50,[6],32 µM (active)
same,AC50,[7],43.4 µM (active)
same,outcome,[8],inactive
same,outcome,[9],inactive
same,outcome,[10],inactive
same,outcome,[11],inactive
same,outcome,[12],inactive
same,outcome,[13],inactive
same,outcome,[14],inactive
same,outcome,[15],inactive
same,outcome,[16],inactive
same,AC50,[19],17.1 µM (active) and 18 µM (active)
same,outcome,[19],inactive
same,AC50,[17],14.4 µM (active)
same,outcome,[17],inactive
CCC(=O)C(CC(C)N(C)C)(c1ccccc1)c1ccccc1 (stereo not given),AC50,[1],25.1 µM (active)
same,outcome,[2],inactive
same,outcome,[3],inactive
same,outcome,[4],inactive
same,outcome,[5],inactive
same,outcome,[6],inactive
same,AC50,[7],73.6 µM (active)
same,AC50,[8],73.5 µM (active)
same,AC50,[9],75.6 µM (active)
same,AC50,[10],81.3 µM (active)
same,outcome,[11],inactive
same,AC50,[12],78.9 µM (active)
same,outcome,[13],inactive
same,outcome,[14],inactive
same,outcome,[15],inactive
same,outcome,[16],inactive
same,outcome,[19],inactive
same,AC50,[17],92.4 µM (active)
same,outcome,[18],inactive
